In the supplement of paper PMC13380429:

Assays:
[1] = test system: Vero E6 infected with SARS-CoV-2; assay: morphology score (similarity to uninfected cells); higher = more like uninfected cells; details: 24 h
[2] = test system: Vero E6 infected with SARS-CoV-2; assay: SARS-CoV-2 infection rate relative to infected DMSO; higher = more infection, active = 60 or less; details: 24 h

SMILES	morphology score [1]	SARS-CoV-2 infection rate [2]
O=C(CO)[C@@H](O)[C@@H](O)[C@H](O)CO [tagatose] (10 µM)	-0.0178	108% (inactive)
CC1=C(/C=C/C(C)=C/C=C/C(C)=C/C=C/C=C(C)/C=C/C=C(C)/C=C/C2=C(C)C(=O)[C@@H](O)CC2(C)C)C(C)(C)C[C@H](O)C1=O [astaxanthin] (10 µM)	0.0152	107% (inactive)
CC(C)(C)[C@H]1CC[C@H](CC2=C(O)C(=O)c3ccccc3C2=O)CC1 [buparvaquone] (0.833333 µM)	0.0418	94% (inactive)
Cc1occc(=O)c1[O-].Cc1occc(=O)c1[O-].[O]=[V+2] [bis(maltolato)oxovanadium(IV)] (10 µM)	-0.461	106% (inactive)
CN=C(N)NCCC[C@H](N)C(=O)O [L-monomethylarginine] (10 µM)	0.197	97% (inactive)
Cn1cc(C2=C(c3cn(C4CCN(Cc5ccccn5)CC4)c4ccccc34)C(=O)NC2=O)c2ccccc21 [enzastaurin] (10 µM)	-0.0103	112% (inactive)
CC(=O)NCCc1c(Cc2ccccc2)[nH]c2ccccc12 [luzindole] (10 µM)	0.0073	99% (inactive)
CCCCOC(=O)c1cc2c(cn1)[nH]c1ccccc12 [beta-CCB] (10 µM)	0.156	94% (inactive)
CC(=O)OCC(=O)[C@@]1(O)CC[C@H]2[C@@H]3CCC4=CC(=O)C=C[C@]4(C)[C@@]3(F)[C@@H](O)C[C@@]21C [isoflupredone-acetate] (10 µM)	0.155	98% (inactive)
COc1ccc2c(OCc3nnc4ccc(-c5ccccc5)nn34)ccnc2c1 (10 µM)	0.0318	110% (inactive)
CCOC(=O)c1ccc(N2NC(=O)/C(=C/c3ccc([N+](=O)[O-])o3)C2=O)cc1 (10 µM)	0.149	85% (inactive)
CC(C)=CCC/C(C)=C/CC/C(C)=C/C=C/C(C)=C/C(=O)O [peretinoin] (10 µM)	-0.00242	108% (inactive)
Cc1cc(O)c(C(C)C)cc1Cl [chlorothymol] (10 µM)	-0.0977	104% (inactive)
CCCCCNCC(N)=O [milacemide] (10 µM)	0.0276	99% (inactive)
COc1ccc(/C=C/C(=O)Nc2ccccc2C(=O)O)cc1OC [tranilast] (10 µM)	0.0917	108% (inactive)
C[C@H](N)Cn1ccc2cc(F)c(Cl)cc21 (10 µM)	0.45	90.5% (inactive)

SMILES	morphology score [1]	SARS-CoV-2 infection rate [2]
Cc1cn(-c2cc(NC(=O)c3ccc(C)c(Nc4nccc(-c5cccnc5)n4)c3)cc(C(F)(F)F)c2)cn1 [nilotinib] (10 µM)	0.334	96.5% (inactive)
Fc1ccc([C@@H]2CCNC[C@H]2COc2ccc3c(c2)OCO3)cc1 [paroxetine] (10 µM)	-0.0761	117% (inactive)
CCc1c2c(nc3ccc(OC(=O)N4CCC(N5CCCCC5)CC4)cc13)-c1cc3c(c(=O)n1C2)COC(=O)[C@]3(O)CC [irinotecan] (0.833333 µM)	-0.0173	98% (inactive)
CCn1cc(C(=O)O)c(=O)c2cc(F)c(N3CCNCC3)cc21 [norfloxacin] (10 µM)	0.204	86% (inactive)
CCCCn1c(-c2ccccc2)nc(-c2ccccc2)c1CN(Cc1ccc2c(c1)OCO2)Cc1ccc2c(c1)OCO2 (10 µM)	0.139	99.5% (inactive)
COc1ccc(CC(=O)NC(/N=C(\NC#N)Nc2cccc3ncccc23)C(C)(C)C)cc1OC (configuration not stated) (10 µM)	0.297	97% (inactive)
N#Cc1ccc2[nH]c(O)c(-c3ccc(CN4CCOCC4)cn3)c2c1 (10 µM)	-0.238	100% (inactive)
c1cnc(NCc2ccc(CNc3ncccn3)cc2)nc1 (10 µM)	0.18	112% (inactive)
NC[C@H]1O[C@H](O[C@H]2[C@H](O)[C@@H](O[C@H]3O[C@H](CO)[C@@H](O)[C@H](N)[C@H]3O)[C@H](N)C[C@@H]2N)[C@H](N)[C@@H](O)[C@@H]1O [bekanamycin] (10 µM)	0.0989	103% (inactive)
COc1ccc2cc1Oc1ccc(cc1)C[C@H]1c3cc(c(OC)cc3CCN1C)Oc1c(OC)c(OC)cc3c1[C@H](C2)N(C)CC3 [tetrandrine] (10 µM)	0.509	12% (active)
Nc1ccc(F)cc1NC(=O)c1ccc(CNC(=O)/C=C/c2cccnc2)cc1 [chidamide] (0.833333 µM)	-0.0654	107% (inactive)
Nc1nc(NC2CC2)cc(-c2cccc(Cl)c2Cl)n1 (10 µM)	0.121	97% (inactive)
Clc1ccc2c(c1)N=C(N1CCNCC1)c1ccccc1N2 [desmethylclozapine] (10 µM)	0.467	53.5% (active)
CNC(=O)[C@@H](NC(=O)[C@H](CC(C)C)[C@H](O)C(=O)NO)C(C)(C)C [marimastat] (10 µM)	-0.0923	118% (inactive)
O=c1[nH]c(=O)c2ccccc2o1 [carsalam] (10 µM)	0.265	85% (inactive)
